Experiment [1] in a line: qHTS assay to identify small molecule antagonists of the glucocorticoid receptor (GR) signaling pathway - cell viability counter screen (AID 720693; also: nearly all actives have a fitted effect of over 55% in size). (In general: In qHTS, concentration-response curves come from the screen itself.)
The nature of experiment [2]: qHTS assay for identifying genotoxic compounds that show differential cytotoxicity against isogenic chicken DT40 cell lines with known DNA damage response pathways - wild type cell line (AID 743012). Also: nearly all actives have a fitted effect of over 60% in size. Also: potency is read from the fitted curve at half-maximal effect. Summed up: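 Wild type DT40, 300 cells/well, ~0.5 h settle at 37 C/5% CO2; compounds in DMSO added by pintool; 40 h at 37 C/5% CO2; CellTiter-Glo, 30 min RT; luminescence.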

Experiment [3] in a line: qHTS assay for identifying genotoxic compounds that show differential cytotoxicity against isogenic chicken DT40 cell lines with known DNA damage response pathways - Rev3 mutant cell line (AID 743014). Also: nearly all actives have a fitted effect of over 55% in size. Also: potency is read from the fitted curve at half-maximal effect.
Experiment [4] in a line: qHTS assay for identifying genotoxic compounds that show differential cytotoxicity against isogenic chicken DT40 cell lines with known DNA damage response pathways - Rad54/Ku70 mutant cell line (AID 743015). Also: nearly all actives have a fitted effect of over 60% in size. Also: potency is read from the fitted curve at half-maximal effect.
Experiment [5] is described as follows: qHTS assay to identify small molecule antagonists of the androgen receptor (AR) signaling pathway - cell viability counter screen (AID 743033; also: nearly all actives have a fitted effect of over 45% in size).
Experiment [6] in a line: qHTS assay to identify small molecule antagonists of the androgen receptor (AR) signaling pathway using the MDA cell line - cell viability counter screen (AID 743041; also: nearly all actives have a fitted effect of over 45% in size). Summed up: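 Cells were plated at 3,000 per well and left 5 h. Compounds in DMSO were then pinned in, followed by R1881. After 16 h at 37C, CellTiter-Fluor fluorescence gave viability.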
For experiment [7], the target named is Androgen receptor (Homo sapiens) (UniProt P10275). Kind of experiment: qHTS assay to identify small molecule antagonists of the androgen receptor (AR) signaling pathway (AID 743035; active = well fitted inhibition curve with a large enough effect in the signal ratio in the repeat runs, not every such curve was filed as active; the % refers to the signal ratio). The method, boiled down: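 Fluorescence from a beta-lactamase FRET substrate (LiveBLAzer B/G, 2 h, room temperature) measured inhibition of R1881-stimulated signaling in GeneBLAzer AR-UAS-bla HEK293 cells exposed to compound for 16 h at 37C.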
Chain of Androgen receptor (Homo sapiens) (P10275 whole entry, looked up): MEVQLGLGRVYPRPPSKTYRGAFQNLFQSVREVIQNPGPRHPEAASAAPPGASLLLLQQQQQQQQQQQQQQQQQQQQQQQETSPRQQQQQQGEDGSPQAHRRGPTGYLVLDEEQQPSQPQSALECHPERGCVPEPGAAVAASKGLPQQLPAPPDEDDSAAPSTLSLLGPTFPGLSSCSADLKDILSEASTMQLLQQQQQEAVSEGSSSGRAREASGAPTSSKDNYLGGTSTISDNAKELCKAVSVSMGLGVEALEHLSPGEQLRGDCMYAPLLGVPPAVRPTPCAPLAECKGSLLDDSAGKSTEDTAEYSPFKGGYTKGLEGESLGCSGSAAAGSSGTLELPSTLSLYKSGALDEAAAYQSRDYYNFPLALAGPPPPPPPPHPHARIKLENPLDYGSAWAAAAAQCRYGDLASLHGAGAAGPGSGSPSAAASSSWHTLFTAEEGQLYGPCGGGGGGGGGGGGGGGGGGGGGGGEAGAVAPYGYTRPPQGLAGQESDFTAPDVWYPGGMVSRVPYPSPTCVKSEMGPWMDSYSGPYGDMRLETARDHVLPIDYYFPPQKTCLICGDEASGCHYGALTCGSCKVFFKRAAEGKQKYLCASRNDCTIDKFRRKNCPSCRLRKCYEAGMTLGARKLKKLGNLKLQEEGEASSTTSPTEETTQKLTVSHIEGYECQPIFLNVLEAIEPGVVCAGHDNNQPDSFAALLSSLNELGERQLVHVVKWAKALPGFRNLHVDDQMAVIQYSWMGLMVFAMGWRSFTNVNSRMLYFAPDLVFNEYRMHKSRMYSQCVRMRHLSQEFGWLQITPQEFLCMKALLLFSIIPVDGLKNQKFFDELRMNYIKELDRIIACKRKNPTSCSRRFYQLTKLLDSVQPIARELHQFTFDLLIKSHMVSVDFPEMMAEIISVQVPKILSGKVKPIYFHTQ

For experiment [8] the target is unchanged. In words: qHTS assay to identify small molecule agonists of the androgen receptor (AR) signaling pathway (AID 743036; active = well fitted activation curve with a large enough effect in the signal ratio in the repeat runs, with a control signal flat, not every such curve was filed as active; the % refers to the signal ratio). The method, boiled down: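 HEK293 cells stably carrying a UAS-driven beta-lactamase reporter (GeneBLAzer AR-UAS-bla-GripTite) were plated at 2,000 cells/well, rested 4 h at 37C, then exposed to compounds in DMSO for 16 h. LiveBLAzer B/G FRET substrate was added for 2 h at room temperature; fluorescence read.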

The target is the same in experiment [9]. In words: qHTS assay to identify small molecule agonists of the androgen receptor (AR) signaling pathway using the MDA cell line (AID 743040; also: nearly all actives have a fitted effect of over 20% in size). Summed up: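 Cells plated, 5 h at 37C/0% CO2; compound or DMSO pinned; 16 h at 37C; ONE-Glo added; luminescence measured after 30 min at room temperature. Reporter line: MDA-kb2 with MMTV-luciferase responsive to AR and GR.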

Experiment [10] shares this target. In words: qHTS assay to identify small molecule antagonists of the androgen receptor (AR) signaling pathway using the MDA cell line (AID 743042; also: nearly all actives have a fitted effect of over 55% in size). The method, boiled down: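 Antagonist mode: compounds plus R1881 agonist added to MDA-kb2 AR-luc cells, incubated 16 h at 37C. Luciferase reporter luminescence quantified, with multiplexed CellTiter-Fluor readout for cell viability.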

Values joined by “and” are separate entries in the source; they are usually repeats but may differ in a detail not shown here. Equal entries are not always repeated. Inconclusive results are not listed. Where a structure was tested more than once in an assay, its records may differ in their call. Active and inactive are the calls of the source. Unless noted, calls follow the shape of the dose curve; as a rule, active = well fitted curve in the direction sought with a large enough effect in the repeat runs; inconclusive = weak or mixed curves; inactive = no such curve, though single readings can be large; an effect the other way counts as inactive or inconclusive.

Consider `CCCCCOC(=O)CCCCC`, for which the call in experiment [1] was inactive. In addition, the Potency entry in [2], in [3], in experiment [4], in experiment [5] and in experiment [6] was “inactive” each time.

On to `CC/C=C\CC/C=C/CO`, for which the result in experiment [1] was inactive. Moreover, the Potency result in experiment [2], in experiment [3], in experiment [4], in experiment [5] and in experiment [6] was “inactive” in each case.

Take `CCc1ccc(O)c(OC)c1`: the outcome in experiment [1] was inactive. The Potency entry in experiment [2], in experiment [3], in experiment [4], in experiment [5] and in experiment [6] was “inactive” throughout.

Turning to `CCC(C)C1CCCCC1=O` (stereo unspecified), the compound was called inactive in experiment [1]. Besides, the Potency entry in [2], in [3], in [4], in experiment [5] and in [6] was “inactive” each time.

Consider `N[C@@H](C(=O)N[C@@H]1C(=O)N2C(C(=O)O)=C(Cl)CS[C@H]12)c1ccccc1`, for which the compound was classed as inactive in [1]. In addition, the Potency entry in experiment [2], in experiment [3], in experiment [4], in experiment [5] and in experiment [6] was “inactive” in each case.

As to `CC/C=C\CC/C=C/C(OCC)OCC`, the call in [1] was inactive. For the same compound, the figures for the Potency in experiment [2], in experiment [3] and in experiment [4] were 43.3 µM (active), 48.6 µM (active) and 61.1 µM (active), respectively. The Potency result in experiment [5] and in experiment [6] was “inactive” throughout.

`NC(=O)c1ccc([N+](=O)[O-])cc1`: in experiment [1], the call was inactive. For the same compound, the Potency result in experiment [2], in [3], in experiment [4], in experiment [5] and in [6] was “inactive” throughout.

As to `CO/N=C(/C(=O)N[C@@H]1C(=O)N2C(C(=O)OCOC(=O)C(C)(C)C)=C(C)CS[C@H]12)c1csc(N)n1`, the result in experiment [1] was inactive. Also, the Potency result in experiment [2], in experiment [3], in experiment [4], in [5] and in [6] was “inactive” each time.

For the compound `N[C@H](C(=O)O)c1ccc(O)cc1`, the call in experiment [1] was inactive. For the same compound, the Potency entry in experiment [2], in [3], in experiment [4], in [5] and in experiment [6] was “inactive” each time.

As to `Cc1cc(O)cc2c1O[C@](C)(CCC[C@H](C)CCC[C@H](C)CCCC(C)C)CC2`, in [1], the outcome was inactive. Further, the Potency result in experiment [2], in experiment [3], in [4], in experiment [5] and in [6] was “inactive” in each case.

As to `CCOC(=O)c1ccc(C)cc1`, in experiment [1], the compound was classed as inactive. Also, the Potency entry in [2], in experiment [3], in [4], in experiment [5] and in [6] was “inactive” in each case.

As for `OC[C@]1(O)OC[C@@H](O)[C@H](O)[C@@H]1O`, the result in experiment [1] was inactive. Also, the Potency entry in experiment [2], in [3], in experiment [4], in [5] and in experiment [6] was “inactive” in each case.

Regarding `O=c1cc(CO)occ1O`, in experiment [1], the outcome was inactive. Also, the Potency entry in experiment [2], in experiment [3], in experiment [4], in experiment [5] and in [6] was “inactive” throughout.

Take `CC(C)=CCCC(C)CC(=O)O` (stereo unspecified): in experiment [1], the outcome was inactive. Also, the Potency entry in [2], in experiment [3], in [4], in experiment [5] and in [6] was “inactive” throughout.

As for `COCCc1ccc(OCC(O)CNC(C)C)cc1` (stereo unspecified), the compound was classed as inactive in experiment [1]. For the same compound, in experiment [2], the Potency entry was “inactive and 21.1 µM (active)”. Further, the Potency result in [3], in [4], in [5] and in experiment [6] was “inactive” throughout.

In the case of `O=C(O)Cc1ccc(CCNS(=O)(=O)c2ccc(Cl)cc2)cc1`, the compound was classed as inactive in experiment [1]. In addition, the Potency entry in [2], in [3], in experiment [4], in experiment [5] and in [6] was “inactive” in each case.

Turning to `CC(=O)N(CC(O)CO)c1c(I)c(C(=O)NCCO)c(I)c(C(=O)NCC(O)CO)c1I` (stereo unspecified), the compound was called inactive in experiment [1]. Besides, the Potency result in experiment [2], in [3], in experiment [4], in experiment [5] and in [6] was “inactive” each time.

Regarding `CCOC(=O)c1cccc(N)c1`, in experiment [1], the outcome was inactive. Moreover, the Potency entry in [2], in experiment [3], in experiment [4], in experiment [5] and in experiment [6] was “inactive” throughout.

`O=Cc1cccc([N+](=O)[O-])c1`: the compound was called inactive in [1]. In addition, the Potency entry in [2], in [3], in experiment [4], in experiment [5] and in experiment [6] was “inactive” each time.

`Cn1c(N)c(N=O)c(=O)n(C)c1=O`: the compound was classed as inactive in [1]. The Potency result in experiment [2], in [3], in [4], in experiment [5] and in experiment [6] was “inactive” throughout.

Regarding `O=c1n(CCO)c(=O)n(CCO)c(=O)n1CCO`, the call in experiment [1] was inactive. The Potency entry in experiment [2], in experiment [4], in [5] and in experiment [6] was “inactive” in each case. In addition, the Potency entry in experiment [3] was “inactive and 61.1 µM (active)”.

For the compound `NC(=O)c1ccc(N)cc1`, in experiment [1], the compound was classed as inactive. For the same compound, the Potency result in experiment [2], in [3], in experiment [4], in [5] and in experiment [6] was “inactive” in each case.

Consider `CCCCCCCCS(=O)(=O)Cl`, for which the call in experiment [1] was inactive. The Potency entry in experiment [2], in experiment [3], in experiment [5] and in [6] was “inactive” each time.

On to `O=C1CCCCCCCCCCCN1`, for which, in experiment [1], the compound was classed as inactive. In addition, the Potency entry in experiment [2], in experiment [3] and in experiment [5] was “inactive” throughout.

In the case of `CCOC(=O)Nc1ccc(NCc2ccc(F)cc2)nc1N`, the call in experiment [1] was inactive. Moreover, in experiment [2], the Potency was 26.6 µM (active). In addition, the Potency entry in experiment [3], in [5] and in experiment [6] was “inactive” in each case.

Regarding `CCOC(=O)CCC(C)=O`, the compound was classed as inactive in [1]. Moreover, the Potency result in experiment [2], in experiment [3] and in experiment [5] was “inactive” in each case.

Turning to `CC(C)c1cc2c(cc1S(=O)(=O)O)[C@@]1(C)CCC[C@@](C)(C(=O)O)[C@@H]1CC2`, the compound was called inactive in experiment [1]. The Potency entry in experiment [2], in experiment [3], in experiment [4], in experiment [5] and in [6] was “inactive” in each case.

For the compound `Cc1cccc(C)c1NC(=O)C(C)N` (stereo unspecified), the compound was called inactive in [1]. The Potency entry in experiment [2], in experiment [3], in experiment [5] and in experiment [6] was “inactive” in each case.

Turning to `C=CCCCCCCCCC=O`, the compound was called inactive in [1]. Moreover, the Potency result in experiment [2], in experiment [3], in experiment [4], in experiment [5] and in experiment [6] was “inactive” in each case.

Turning to `CCn1nc(C(=O)O)c(=O)c2cc3c(cc21)OCO3`, the call in [1], in [7] and in experiment [8] was inactive. The Potency entry in [2], in experiment [3], in experiment [4], in [9] and in experiment [10] was “inactive” in each case.

Turning to `CN(C)CCCSc1ccccc1NC(=O)/C=C/c1ccccc1`, the compound was called inactive in experiment [1]. Moreover, the Potency in experiment [2] was 26.6 µM (active); in experiment [3], 13.3 µM (active); in experiment [4], 29.8 µM (active). For the same compound, the Potency result in [5] and in experiment [6] was “inactive” each time.
